Test results taken from PubChem BioAssay (NCATS).
Records with an inconclusive call do not appear. A call without a number means that no potency is given here. Unmarked numbers belong to inactive results. Calls of active or inactive are those of the source. Unless noted, calls come from the whole dose curve; as a rule, active = well fitted curve in the direction sought with a large enough effect; inconclusive = small, poorly fitted or top-dose-only effect, or another doubt; inactive = no such curve, though single readings can be large; an effect the other way counts as inactive or inconclusive.

Experiments:
[1] = target: ATP-dependent 6-phosphofructokinase (Trypanosoma brucei brucei) (UniProt O15648); experiment: qHTS Assay to Find Inhibitors of T. brucei phosphofructokinase: hit validation (AID 492961);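 note: luminescence reports ADP formed as PFK phosphorylates fructose-6-phosphate with ATP; series mostly up to about 51 µM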
Sequence of ATP-dependent 6-phosphofructokinase (Trypanosoma brucei brucei) (O15648 whole entry, looked up): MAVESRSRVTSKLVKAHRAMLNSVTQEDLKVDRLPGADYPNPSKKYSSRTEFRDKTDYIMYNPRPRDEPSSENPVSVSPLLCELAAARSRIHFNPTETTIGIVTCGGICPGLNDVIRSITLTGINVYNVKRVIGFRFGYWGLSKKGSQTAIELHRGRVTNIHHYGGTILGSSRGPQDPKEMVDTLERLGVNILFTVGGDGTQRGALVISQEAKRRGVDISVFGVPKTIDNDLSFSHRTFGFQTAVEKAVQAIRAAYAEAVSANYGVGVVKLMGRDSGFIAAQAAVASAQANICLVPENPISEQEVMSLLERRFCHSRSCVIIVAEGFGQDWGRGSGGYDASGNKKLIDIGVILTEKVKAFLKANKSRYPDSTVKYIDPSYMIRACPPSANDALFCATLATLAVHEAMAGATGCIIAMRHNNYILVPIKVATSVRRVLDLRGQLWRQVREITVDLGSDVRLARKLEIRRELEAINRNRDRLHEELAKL
Procedure, shortened: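 Compounds titrated; %activity normalized to 0x and 1x enzyme controls, curve-fitted. Readout: ADP-Glo luminescence after 45 min room-temperature reaction of 1.25 nM PFK, 0.1 mM ATP, 0.5 mM F6P, pH 8.0.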

[2] = target: Ubiquitin carboxyl-terminal hydrolase 1 (Homo sapiens) (UniProt O94782); experiment: Inhibitors of USP1/UAF1: Pilot qHTS (AID 504865); note: nearly all actives have a fitted effect of over 35% in size; note: potency is the fitted concentration of half-maximal effect
Sequence of Ubiquitin carboxyl-terminal hydrolase 1 (Homo sapiens) (O94782 whole entry, looked up): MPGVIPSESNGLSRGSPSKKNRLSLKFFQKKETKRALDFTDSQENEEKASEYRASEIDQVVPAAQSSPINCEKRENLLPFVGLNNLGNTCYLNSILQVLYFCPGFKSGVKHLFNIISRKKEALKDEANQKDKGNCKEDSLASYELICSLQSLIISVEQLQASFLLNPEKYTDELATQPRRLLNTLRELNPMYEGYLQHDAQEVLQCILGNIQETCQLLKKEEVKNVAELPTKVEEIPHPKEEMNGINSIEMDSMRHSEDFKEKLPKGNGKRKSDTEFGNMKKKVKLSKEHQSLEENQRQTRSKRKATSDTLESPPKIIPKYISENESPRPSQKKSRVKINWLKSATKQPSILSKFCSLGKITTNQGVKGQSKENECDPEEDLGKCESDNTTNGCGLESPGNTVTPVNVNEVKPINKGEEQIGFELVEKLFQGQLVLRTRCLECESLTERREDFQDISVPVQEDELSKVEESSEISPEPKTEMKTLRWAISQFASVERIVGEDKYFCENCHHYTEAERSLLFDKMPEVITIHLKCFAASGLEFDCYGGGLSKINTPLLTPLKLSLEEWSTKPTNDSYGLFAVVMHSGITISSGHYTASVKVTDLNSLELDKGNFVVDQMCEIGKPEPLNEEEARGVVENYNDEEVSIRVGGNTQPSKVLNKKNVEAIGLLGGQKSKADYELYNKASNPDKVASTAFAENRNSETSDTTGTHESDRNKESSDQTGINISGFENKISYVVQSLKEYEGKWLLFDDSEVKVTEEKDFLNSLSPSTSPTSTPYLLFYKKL
Procedure, shortened: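 USP1/UAF1 complex (1nM) preincubated with compound 15 min at room temperature, then Ub-Rho substrate (150nM final) added. Fluorescence read kinetically at 480/540 nm, 6 reads every 60 seconds. Buffer: 50mM HEPES pH 7.8, 0.5mM EDTA, 0.1 mg/ml BSA, 1mM TCEP, 0.01% Tween-20.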

[3] = target: Androgen receptor (Homo sapiens) (UniProt P10275); experiment: qHTS assay for small molecule agonists of androgen receptor signaling (AID 588515; active = well fitted curve in the direction sought with a large enough effect in the signal ratio, with a control signal flat; the % refers to the signal ratio); settings: AR-UAS-bla HEK293, beta-lactamase ratio, agonist 16 h; stronger effect = higher value
Sequence of Androgen receptor (Homo sapiens) (P10275 whole entry, looked up): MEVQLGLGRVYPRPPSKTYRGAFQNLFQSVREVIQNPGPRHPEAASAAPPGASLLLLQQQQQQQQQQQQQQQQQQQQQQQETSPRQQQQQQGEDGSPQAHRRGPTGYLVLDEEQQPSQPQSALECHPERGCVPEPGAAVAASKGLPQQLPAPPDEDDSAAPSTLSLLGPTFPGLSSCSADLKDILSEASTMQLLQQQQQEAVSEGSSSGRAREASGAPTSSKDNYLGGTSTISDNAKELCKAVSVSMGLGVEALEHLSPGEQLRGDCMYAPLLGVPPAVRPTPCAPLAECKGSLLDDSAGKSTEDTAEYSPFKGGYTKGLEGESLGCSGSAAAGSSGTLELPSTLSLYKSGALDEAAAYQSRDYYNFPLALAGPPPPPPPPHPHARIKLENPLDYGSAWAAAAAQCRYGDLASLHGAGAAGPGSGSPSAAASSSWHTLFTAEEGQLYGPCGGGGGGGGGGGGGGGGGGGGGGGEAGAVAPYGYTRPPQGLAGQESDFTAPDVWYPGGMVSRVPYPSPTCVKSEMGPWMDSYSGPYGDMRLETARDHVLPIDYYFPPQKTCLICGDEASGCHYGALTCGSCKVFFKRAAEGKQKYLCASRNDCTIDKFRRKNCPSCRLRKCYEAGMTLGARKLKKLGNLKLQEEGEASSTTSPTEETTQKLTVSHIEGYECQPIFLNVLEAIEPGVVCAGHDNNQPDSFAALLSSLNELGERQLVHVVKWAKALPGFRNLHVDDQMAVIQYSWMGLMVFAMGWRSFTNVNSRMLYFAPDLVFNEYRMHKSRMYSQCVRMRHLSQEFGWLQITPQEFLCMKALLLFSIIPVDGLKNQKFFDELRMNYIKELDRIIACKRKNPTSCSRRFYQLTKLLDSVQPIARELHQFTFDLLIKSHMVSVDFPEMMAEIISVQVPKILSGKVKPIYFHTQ
Procedure, shortened: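 Stimulation of an AR-responsive β-lactamase reporter in GripTite HEK293 cells was measured after 16 h compound exposure at 37 °C, via CCF4 fluorescence after 2 h RT. EC50 from Hill fits, normalized to R1881 at 30 nM.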

[4] = target: Androgen receptor (Homo sapiens) (UniProt P10275); experiment: qHTS assay for small molecule antagonists of androgen receptor signaling (AID 588516; active = well fitted curve in the direction sought with a large enough effect in the signal ratio, with a control signal flat, not every such curve was filed as active; the % refers to the signal ratio)
Procedure, shortened: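 AR-UAS-bla-GripTite HEK 293 cells (2000/well, 5 h at 37 C) received compound titrations, then R1881 at 10 nM final; after 16 h at 37 C, CCF4 dye 2 h RT, beta-lactamase fluorescence read; IC50 from Hill fits.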

For `NC(N)=NS(=O)(=O)c1ccc(N)cc1`, the outcome [1] was “inactive” and the Potency [2] was “inactive”.

For `CCN(CC)CCOC(=O)C(c1ccccc1)c1ccccc1`, the outcome [1] was “inactive” and the Potency [2] was “inactive”.

With `Cc1cc(-n2nc3ccc(Cl)cc3n2)c(O)c(C(C)(C)C)c1` the outcome [1] was “inactive” and the Potency [2] was “inactive”.

With `Cc1cccc(C)c1NC(=O)CC12CCCN1CCC2` the outcome [1] was “inactive”.

In the case of `O=C(O)CNC(=O)c1ccccc1I`, the outcome [1] is reported as “inactive” and the Potency [2] is reported as “inactive”.

In the case of `OCC(O)CS` (stereo not drawn), the outcome [1] is reported as “inactive” and the Potency [2] is reported as “inactive”.

`NC(N)=NCCN1CCCCCCC1` was tested, and the outcome [1] was “inactive” and the Potency [2] was “inactive”.

In the case of `COc1ccc(C(=O)NCc2ccc(OCCN(C)C)cc2)cc1OC`, the outcome [1] is reported as “inactive” and the Potency [2] is reported as “inactive”.

`Cc1c(Cn2ccnc2)c2ccccc2n1CCC(=O)O` was tested, and the outcome [1] was “inactive”.

In the case of `O=c1[nH]c(=O)c2ccccc2o1`, the outcome [1] is reported as “inactive”.

`CCCCCCCCCCC(CO)CCCCCCCC` (stereo not drawn) was tested, and the outcome [1] was “inactive”.

In the case of `CCc1nnc(NS(=O)(=O)c2ccc(N)cc2)s1`, the outcome [1] is reported as “inactive” and the Potency [2] is reported as “inactive”.

In the case of `O=c1[nH]c2cc(C(F)(F)F)c(N3CCOCC3)cc2n(CP(=O)(O)O)c1=O`, the outcome [1] is reported as “inactive” and the Potency [2] is reported as “inactive”.

In the case of `COc1ccccc1OC(=O)Oc1ccccc1OC`, the outcome [1] is reported as “inactive”.

With `Cc1onc(-c2ccccc2)c1-c1ccc(S(N)(=O)=O)cc1` the outcome [1] was “inactive”.

`CCCCC1(COC(=O)CCC(=O)O)C(=O)N(c2ccccc2)N(c2ccccc2)C1=O` was tested, and the outcome [1] was “inactive”.

In the case of `O=C(O)c1cc(=O)c2ccccc2o1`, the outcome [1] is reported as “inactive”.

For `Cc1cc(OI)c(C(C)C)cc1-c1cc(C(C)C)c(OI)cc1C`, the outcome [1] was “inactive” and the Potency [2] was “inactive”.

For `COC(=O)c1ccccc1C(=O)c1ccc(OCCN2CCCCC2)cc1`, the outcome [1] was “inactive” and the Potency [2] was “inactive”.

For `NC(=O)CCCCC1CCSS1` (stereo not drawn), the outcome [1] was “inactive” and the Potency [2] was “inactive”.

In the case of `CC[N+](C)(CC)CCOC(=O)C1c2ccccc2Oc2ccccc21`, the outcome [1] is reported as “inactive”.

For `Cc1c(C)c2c(c(C)c1OC(=O)c1cccnc1)CC[C@@](C)(CCC[C@H](C)CCC[C@H](C)CCCC(C)C)O2`, the outcome [1] was “inactive” and the Potency [2] was “inactive”.

In the case of `CC(=O)Oc1cccc(O)c1`, the outcome [1] is reported as “inactive” and the Potency [2] is reported as “inactive”.

In the case of `C[C@H]1COc2c(C3(N)CC3)c(F)cc3c(=O)c(C(=O)O)cn1c23`, the outcome [1] is reported as “inactive”.

In the case of `O=C(O)c1ccc[n+]([O-])c1`, the outcome [1] is reported as “inactive”.

With `CC(O)CCCCn1c(=O)c2c(ncn2C)n(C)c1=O` (stereo not drawn) the outcome [1] was “inactive”.

In the case of `Cc1[nH]c(C)c(Cl)c(=O)c1Cl`, the outcome [1] is reported as “inactive” and the Potency [2] is reported as “inactive”.

`CCN(CC)S(=O)(=O)c1ccc(C(=O)O)cc1` was tested, and the outcome [1] was “inactive” and the Potency [2] was “inactive”.

With `CCN1CC(CCN2CCOCC2)C(c2ccccc2)(c2ccccc2)C1=O` (stereo not drawn) the outcome [1] was “inactive” and the Potency [2] was “inactive”.

With `Cc1ccc(S(=O)(=O)NC(=O)NC2CCCCC2)cc1` the outcome [1] was “inactive” and the Potency [2] was “inactive”.

`CC(C)(C)C(=O)OCOC(=O)[C@@H]1N2C(=O)[C@@H](NC(=O)[C@H](N)c3ccccc3)[C@H]2SC1(C)C` was tested, and the outcome [1] was “inactive” and the Potency [2] was “inactive”.

For `CCOC(N)=O`, the outcome [1] was “inactive” and the Potency [2] was “inactive”.

For `NCc1ccc(S(N)(=O)=O)cc1`, the outcome [1] was “inactive” and the Potency [2] was “inactive”.

For `CCCOC(=O)c1ccc(N)cc1`, the outcome [1] was “inactive” and the Potency [2] was “inactive”.

For `OCc1ccc(Cl)cc1Cl`, the outcome [1] was “inactive” and the Potency [2] was “inactive”.

`O=C(Cn1ccnc1[N+](=O)[O-])NCc1ccccc1` was tested, and the outcome [1] was “inactive” and the Potency [2] was “inactive”.

In the case of `CC1CCN(CCCC(=O)c2ccc(F)cc2)CC1`, the outcome [1] is reported as “inactive” and the Potency [2] is reported as “inactive”.

`Cc1ccc(S(=O)(=O)NC(=O)NC2CCCCCCC2)cc1` was tested, and the outcome [1] was “inactive” and the Potency [2] was “inactive”.

For `Cc1ccccc1N=Nc1ccc(N=Nc2c(O)ccc3ccccc23)c(C)c1`, the outcome [1] was “inactive” and the Potency [2] was “inactive”.

`C=CCSCC1Nc2cc(Cl)c(S(N)(=O)=O)cc2S(=O)(=O)N1` (stereo not drawn) was tested, and the outcome [1] was “inactive” and the Potency [2] was “inactive”.

With `CCCCCCCCCCCCCCCCC(C(=O)O)C(O)(CC(=O)O)C(=O)O` (stereo not drawn) the outcome [1] was “inactive” and the Potency [2] was 22.4 µM (active).

With `Cc1ncc(CO)c(CN)c1O` the outcome [1] was “inactive” and the Potency [2] was “inactive”.

`NCC1CCC(C(=O)Oc2ccc(CCC(=O)O)cc2)CC1` (stereo not drawn) was tested, and the outcome [1] was “inactive” and the Potency [2] was “inactive”.

With `CC(C)c1cc2c(cc1S(=O)(=O)O)[C@@]1(C)CCC[C@@](C)(C(=O)O)[C@@H]1CC2` the outcome [1] was “inactive” and the Potency [2] was “inactive”.

For `Cc1c(I)c(=O)n(-c2ccccc2)n1C`, the outcome [1] was “inactive” and the Potency [2] was “inactive”.

For `COC(=O)c1cccnc1`, the outcome [1] was “inactive” and the Potency [2] was “inactive”.

In the case of `CC(C(=O)O)c1ccc2c(c1)Cc1cccnc1O2` (stereo not drawn), the outcome [1] is reported as “inactive” and the Potency [2] is reported as “inactive”.

`CCS(=O)(=O)CCn1c([N+](=O)[O-])cnc1C` was tested, and the outcome [1] was “inactive” and the Potency [2] was “inactive”.

For `CN1CCN(C(=O)C2CCCCC2)CC1`, the outcome [1] was “inactive” and the Potency [2] was “inactive”.

`COc1cc(C(=O)NCCCCCC(=O)O)cc(OC)c1OC` was tested, and the outcome [1] was “inactive” and the Potency [2] was “inactive”.

`O=C(O)Cn1c(C(=O)Nc2nc(-c3ccccc3Cl)cs2)cc2ccccc21` was tested, and the outcome [1] was “inactive” and the Potency [2] was 79.4 µM (active).

With `CCN(CC)CCc1nc(-c2ccccc2)no1` the outcome [1] was “inactive” and the Potency [2] was “inactive”.

With `O=C(O)COC(=O)Cc1ccccc1Nc1c(Cl)cccc1Cl` the outcome [1] was “inactive” and the Potency [2] was “inactive”.

For `CC(C)CCCC(C)CCCC(C)CCCCC(C)CCCC(C)CCCC(C)C` (stereo not drawn), the outcome [1] was “inactive” and the Potency [2] was “inactive”.

In the case of `NS(=O)(=O)c1ccc(NC(=O)CCC(=O)O)cc1`, the outcome [1] is reported as “inactive” and the Potency [2] is reported as “inactive”.

With `CC(C)C[C@@H](N)C(=O)O` the outcome [1] was “inactive” and the Potency [2] was “inactive”.

For `NS(=O)(=O)c1cc2c(cc1C(F)(F)F)NCNS2(=O)=O`, the outcome [1] was “inactive” and the Potency [2] was “inactive”.

For `COc1ccccc1Oc1c(NS(=O)(=O)c2ccc(C(C)(C)C)cc2)nc(-c2ncccn2)nc1OCCO`, the outcome [1] was “inactive” and the Potency [2] was “inactive”.

In the case of `NNc1nnc(NN)c2ccccc12`, the outcome [1] is reported as “inactive” and the Potency [2] is reported as “inactive”.

`CC(N)CCCC(C)(C)O` (stereo not drawn) was tested, and the outcome [1] was “inactive” and the Potency [2] was “inactive”.

In the case of `COc1ccc(NS(=O)(=O)c2ccc(N)cc2)nn1`, the outcome [1] is reported as “inactive” and the Potency [2] is reported as “inactive”.

In the case of `CC(C)=CCC/C(C)=C/CO`, the activation [3] is reported as 8.43% and the outcome [4] is reported as “inactive”.

For `Cc1c(C(=O)NCCO)[n+](=O)c2ccccc2n1[O-]`, the outcome [4] was “inactive”.
